Cycloheximide cs: counter-screen for Shiga toxin inhibitors: cycloheximide protein synthesis inhibition. cell reporter, cycloheximide protein synthesis inhibition counterscreen. max response, %. 300,000 compounds, 12% hits. AID 2314; in the data active = max response mostly above about 13%, no sharp cut-off; inactive = mostly below about 14%; note: read at 38.3 µM for the half of the compounds with a filed dose
LmPK inhibitor: inhibitors of Leishmania mexicana pyruvate kinase | Q27686 | purified LmPK, Kinase-Glo ATP luminescence, 1 h | Potency, µM (top dose mostly 57.5 µM), hits mostly inhibitors | 290,000 compounds, 0.37% hits
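Purified LmPK (0.1 nM) with 0.5 mM PEP and 0.1 mM ADP in imidazole buffer pH 7.2 with MgCl2/KCl, 1 h at room temperature. ATP formed was read by luciferase luminescence and normalized to no-enzyme and uninhibited controls.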
TbPYK inhibitor: T. brucei pyruvate kinase inhibition. TbPYK enzyme, Kinase-Glo Plus ATP luminescence, 45 min. Potency, µM (doses to about 76.8 µM), actives largely listed as inhibitors. 410,000 compounds, 0.12% hits. AID 624173; note: nearly all actives have a fitted effect of over 50% in size
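TbPYK + substrate in 50 mM TEA pH 7.2, 100 mM KCl, 10 mM MgCl2, 0.05% BSA, 0.01% Tween-20; cpd pinned; ADP 130 uM final; 45 min RT; Kinase-Glo Plus 10 min; luminescence endpoint.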
FBPA Giardia inh: Giardia lamblia aldolase inhibition. A8B2U2. purified Giardia FBPA. Potency, µM (doses to about 59.6 µM), actives largely listed as inhibitors. 290,000 compounds, 0.71% hits; note: nearly all actives have a fitted effect of over 55% in size
Target sequence (A8B2U2 whole entry, looked up): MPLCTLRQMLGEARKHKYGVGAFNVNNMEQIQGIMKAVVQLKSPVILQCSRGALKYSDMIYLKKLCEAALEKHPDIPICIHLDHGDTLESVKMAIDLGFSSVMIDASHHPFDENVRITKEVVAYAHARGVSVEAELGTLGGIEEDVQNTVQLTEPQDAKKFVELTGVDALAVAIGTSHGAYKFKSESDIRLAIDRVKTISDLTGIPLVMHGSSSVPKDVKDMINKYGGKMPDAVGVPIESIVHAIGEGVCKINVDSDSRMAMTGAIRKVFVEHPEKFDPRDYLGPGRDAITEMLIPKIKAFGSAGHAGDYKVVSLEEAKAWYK
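Giardia FBPA (40 nM reagent) was preincubated 10 min at RT with compound (up to 57.5 uM final), then substrate plus GAPDH/TPI/NAD/arsenate coupling system with diaphorase/resazurin was added; resorufin fluorescence (525/598 nm) was read after 20 min.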
Shiga toxin inh: blocks Shiga toxin action in Vero cells. Vero cells, Shiga toxin protein synthesis inhibition reporter. AID 2315. 290,000 compounds, 9.2% hits. inhibition, % at 38.7 µM; in the data active = inhibition mostly above about 28%, no sharp cut-off; inactive = mostly below about 43%
Sm TGR block: inhibitors of Schistosoma mansoni thioredoxin glutathione reductase; Potency, µM (doses to about 114 µM), hits mostly inhibitors; 360,000 compounds, 3% hits; purified TGR, DTNB reduction, TNB absorbance 405 nm; AID 485364; note: nearly all actives have a fitted effect of over 60% in size
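TGR 20 nM + NADPH 100 uM (dispensed conc.), cpd preinc 15 min RT; start with NADPH (500 uM addition) then DTNB (15 mM addition). Kinetic TNB absorbance, 405 nm filter. Four-parameter Hill fit across titration.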
Large screens that a line does not name were inactive. This is one part of a sample in which hits are shown more often than they occur. Unless noted, calls come from the whole dose curve; as a rule, active = well fitted curve in the direction sought with a large enough effect; inconclusive = small, poorly fitted or top-dose-only effect, or another doubt; inactive = no such curve, though single readings can be large; an effect the other way counts as inactive or inconclusive.

Cc1ccccc1/C=N/Nc1nc2ccccc2[nH]1	Cycloheximide cs 49, Shiga toxin inh 76
O=C(NC(=S)NC(CO)Cc1ccccc1)c1ccc(F)cc1 (configuration not stated)	Cycloheximide cs 19, FBPA Giardia inh inconclusive, Shiga toxin inh 51
CC(C)C[C@@H](NC(=O)C1CCC(CNC(=O)[C@@H]2CCCN2C(=O)OC(C)(C)C)CC1)C(=O)O (some centres not stated)	none
Cc1ccccc1OCC(=O)Nc1cccc(Cl)c1C	none
COc1cccc(C(=O)Nn2cnnc2)c1	Cycloheximide cs 11
CN(C)c1ccc(/C=N/c2cc(-c3ccccc3)nn2-c2ccccc2)cc1	Cycloheximide cs 38.5, Shiga toxin inh 57.3
c1ccc2c(c1)nc(NCC1CCCO1)c1nnnn12 (configuration not stated)	Cycloheximide cs 21, Shiga toxin inh 58
CCN1/C(=C2\C(=O)N(C)C(=S)N2C)C=Cc2cc(OC)ccc21	LmPK inhibitor inconclusive
O=C(NCCc1ccccc1)c1n[nH]c2ccccc12	Cycloheximide cs 51, Shiga toxin inh 145
O=C(Oc1ccc(/C=N/O)cc1)c1ccccc1Cl	Cycloheximide cs 51, Shiga toxin inh 69
O=Cc1c[nH]c2cccc(OCc3ccccc3)c12	none (no result: Cycloheximide cs, LmPK inhibitor, FBPA Giardia inh, Shiga toxin inh)
COc1ccc(-c2cccc(C(=O)Nc3ccc(OC)c(OC)c3)c2)cc1	none
COc1ccc2cc(C(C)=O)c(=O)oc2c1	none
NC(=O)N/N=C/c1ccccc1OC(=O)c1cc2ccccc2oc1=O	Cycloheximide cs 26.0, Shiga toxin inh 77.3, Sm TGR block inconclusive
NCCc1nc2ccccc2s1	none
FC(F)(F)c1ccc(C2Nc3cccc4cccc(c34)N2)cc1	Sm TGR block 20µM
CCOC(=O)c1ccc(NC(=S)NCc2ccco2)cc1	Shiga toxin inh 63, Sm TGR block 11µM
CCOC(=O)c1ccc(C#Cc2ccc3c(c2)C(C)(C)CCS3)nc1	none (no result: Cycloheximide cs, LmPK inhibitor, FBPA Giardia inh, Shiga toxin inh, Sm TGR block)
CN(C(=O)CSc1nc(-c2ccccc2)cs1)C1CCS(=O)(=O)C1 (configuration not stated)	none
O=C(N/N=C/C=C\c1ccccc1)c1cnccn1	none
O=C(CSCC(=O)c1ccc([N+](=O)[O-])cc1)c1ccc([N+](=O)[O-])cc1	none (no result: Cycloheximide cs, LmPK inhibitor, FBPA Giardia inh, Shiga toxin inh, Sm TGR block)
COc1ccc(N(Cc2cccs2)C(=O)c2ccco2)cc1	none (no result: Cycloheximide cs, LmPK inhibitor, FBPA Giardia inh, Shiga toxin inh)
COc1ccc(NC(=O)C2=CC=CN3CCS(=O)(=O)N=C23)c(OC)c1	none (no result: Cycloheximide cs, LmPK inhibitor, FBPA Giardia inh, Shiga toxin inh, Sm TGR block)
C=C(C)C1CC=C(C)/C(=N/NC(=O)c2ccoc2C)C1 (configuration not stated)	Cycloheximide cs 66, Shiga toxin inh active
CCOc1ccc(CNC(=O)c2cc3c(=O)oc4ccc(C)cc4c3s2)cc1	none (no result: Cycloheximide cs, LmPK inhibitor, FBPA Giardia inh, Shiga toxin inh)
COc1ccccc1-c1nc(SCc2ccccn2)n[nH]1	Cycloheximide cs 41, Shiga toxin inh 76
CC(OC(=O)CSc1ccc(F)cc1)C(=O)NC1(C#N)CCCCC1 (configuration not stated)	Cycloheximide cs 7.3 (no result: FBPA Giardia inh)
COc1ccc([N+](=O)[O-])cc1N(CC(O)CN1CCCCC1)S(=O)(=O)c1ccc(C)cc1 (configuration not stated)	Sm TGR block 35µM
Cc1ccc(CSc2nc3ccccc3c(=O)[nH]2)cc1	Cycloheximide cs 38.0
Cc1cc(C(=O)CN2CCCC2)c(C)n1-c1ccc(Cl)cc1	Sm TGR block inconclusive
O=C(c1ccc(N2CCN(C(=O)c3ccccc3)CC2)cc1)c1cccc(F)c1	none
COc1ccc(CNC(=O)CCCn2ncn3c(cc4occc43)c2=O)cc1	none
CC(C)CCNC(=O)c1ccc(NC(=O)C2=CSCCO2)cc1	Cycloheximide cs 24, Shiga toxin inh 59 (no result: FBPA Giardia inh)
Cc1nc(-c2ccc(S(=O)(=O)NCc3ccc(N(C)C)cc3)cc2)co1	none (no result: Cycloheximide cs, LmPK inhibitor, FBPA Giardia inh, Shiga toxin inh)
COc1cc(OC)cc(C(=O)Nc2cccc(C(C)=O)c2)c1	Cycloheximide cs 25, LmPK inhibitor inconclusive, Shiga toxin inh 48
COc1ccc(Cn2ccc3nc(C)c(C(=O)NCc4cccc(OC)c4)cc3c2=O)cc1	none (no result: Cycloheximide cs, LmPK inhibitor, FBPA Giardia inh, Shiga toxin inh)
Cc1ccc(C(=O)CSc2nc3ccccc3c(=O)[nH]2)cc1	Cycloheximide cs 14.9
COc1ccccc1C(=O)n1nc(-c2ccccc2)nc1NCc1ccco1	Cycloheximide cs 21
CCn1cc(Cl)c(C(=O)Nc2ccccc2C(N)=O)n1	Cycloheximide cs 29
O=C1OC(c2cccs2)Sc2ccccc21 (configuration not stated)	none (no result: Cycloheximide cs, LmPK inhibitor, FBPA Giardia inh, Shiga toxin inh, Sm TGR block)
Cc1ccc(-c2cc(C(=O)Nc3c(C#N)cnn3C)no2)cc1	Cycloheximide cs 14, Shiga toxin inh 56
O=C(NCCc1ccccc1)C1CCC(CNS(=O)(=O)c2ccc(F)cc2)CC1 (configuration not stated)	Cycloheximide cs 16 (no result: FBPA Giardia inh)
O=C(Nc1ncccc1O)c1ccc2c(c1)OCO2	none (no result: Cycloheximide cs, LmPK inhibitor, FBPA Giardia inh, Shiga toxin inh)
Cc1oc2ccc(O)c(CN3CCN(C)CC3)c2c1C(=O)Nc1cccc(C(F)(F)F)c1	none (no result: Cycloheximide cs, LmPK inhibitor, FBPA Giardia inh, Shiga toxin inh)
Cc1cc(NC(=O)c2cccc(Br)c2)no1	none (no result: Cycloheximide cs, LmPK inhibitor, FBPA Giardia inh, Shiga toxin inh, Sm TGR block)
OCC1=C[C@@H](O)[C@@H]2C=CO[C@@H](OC3O[C@H](CO)[C@@H](O)[C@H](O)[C@H]3O)[C@H]12 (some centres not stated)	none (no result: LmPK inhibitor, TbPYK inhibitor, Sm TGR block)
O=C1/C(=C\c2ccc(O)c(O)c2)Oc2c1ccc(O[C@@H]1O[C@H](CO)[C@@H](O)[C@H](O)[C@H]1O)c2O	none (no result: LmPK inhibitor, TbPYK inhibitor, Sm TGR block)
O=S(=O)(NC1CC(NS(=O)(=O)OCC(Cl)(Cl)Cl)C2CCCCC12)OCC(Cl)(Cl)Cl (configuration not stated)	Sm TGR block 79µM
Cc1cccc(-n2ncc3c(N(C)Cc4ccccc4)ncnc32)c1	Cycloheximide cs 57, Shiga toxin inh 97
O=C(Nc1ccc2nsnc2c1)c1ccc2c(c1)OCO2	Cycloheximide cs 32, Shiga toxin inh 64
CCOc1ccc(NC(=O)C(C)Oc2ccccc2C(=O)Nc2ccc(C)c(Cl)c2)cc1 (configuration not stated)	Cycloheximide cs 22, Shiga toxin inh 111
C[C@@H](C(=O)Nc1ccc2c(c1)OCCO2)n1nnc2ccccc2c1=O	Cycloheximide cs 45, Shiga toxin inh 107
CSc1nc(N)nc(SCC(=O)c2ccc(C)cc2)c1C#N	Cycloheximide cs 28, Shiga toxin inh active, Sm TGR block inconclusive
C=C1CC[C@H](O)C/C1=C/C=C1\CCC[C@]2(C)[C@@H]([C@H](C)CCCC(C)C)CC[C@@H]12	Cycloheximide cs 34, Shiga toxin inh 89 (no result: LmPK inhibitor, Sm TGR block)
CC(C(=O)Nc1ccc2c(c1)OCCO2)n1nnc(-c2ccccc2)n1 (configuration not stated)	none (no result: Sm TGR block)
COc1cccc([C@@H]2Oc3ccc(Br)cc3C[C@H]2OC(=O)NS(=O)(=O)c2ccc(F)cc2)c1	none (no result: Cycloheximide cs, LmPK inhibitor, TbPYK inhibitor, Shiga toxin inh, Sm TGR block)
COc1ccccc1C(=O)Oc1ccc(C(C)(C)C)cc1	Cycloheximide cs 29.4
c1csc(CSc2nnc3sc4ccccc4n23)c1	Cycloheximide cs 32, Shiga toxin inh 106

High-throughput results (PubChem BioAssay)
